# Among all 57,000 […] or so, about 5,100 (8.9%) were called active. No stated cut-off is given here; in the data, active = GI50 up to about 1.1 µM and inactive = higher. A selection follows. Measured potencies and affinities stand elsewhere.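 Step 1: Grow cells in 96-well plates. Step 2: Expose to compound for 48 hours at 5 concentrations. Step 3: Interpolate endpoints linearly; if unreached, use highest concentration. Here, GI50 denotes the concentration required for 50% inhibition of growth.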
# System: HCT-116
# Test: NCI tumour cell line growth inhibition, 48 h
row,Substance,GI50 [µM]
1,"[Bis(aminomethyl)tetramethylenesilane]dichloropaltinum(II), CHEMBL2146205",11.5
2,"[Bis(aminomethyl)pentamethylenesilane]dichloropaltinum(II), CHEMBL2146202",2.48
3,"CISPLATIN, CHEMBL11359",4.12
4,"mu-(1,7-nanodiamine-N,N')bis-(cis-aminedichloroplatimum (II)), CHEMBL2146215",41.3
5,"[Bis(aminomethyl)pentamethylenesilane]tetrachloropaltinum(IV), CHEMBL2146204",1.13
6,"[Bis(aminomethyl)dimethylsilane]tetrachloroplatinum(IV), CHEMBL2146190",8.77
7,"[Bis(aminomethyl)diethylsilane]tetrachloroplatinum(IV), CHEMBL2146203",3.94
8,"[Bis(aminomethyl)tetramethylenesilane]tetrachloropaltinum(IV), CHEMBL2146189",4.18
